Several values for one entry are separate records, joined by “and”; a condition that tells them apart may be missing. Identical values can stand only once. Records with an inconclusive call do not appear. The source holds several records for some structures; these can differ, active in one and inactive in another. Activity calls are given as the source filed them. Unless noted, calls come from the whole dose curve; as a rule, active = well fitted curve in the direction sought with a large enough effect in the repeat runs; inconclusive = weak or mixed curves; inactive = no such curve, though single readings can be large; an effect the other way counts as inactive or inconclusive.
Tests used:
[1] = molecular target: Retinoic acid receptor RXR-alpha (Homo sapiens) (UniProt P19793); assay: qHTS assay to identify small molecule agonists of the RXR signaling pathway (AID 1159527; calls by dose curve; note: nearly all actives have a fitted effect of over 35% in size)
Retinoic acid receptor RXR-alpha (Homo sapiens), sequence (P19793 whole entry, looked up): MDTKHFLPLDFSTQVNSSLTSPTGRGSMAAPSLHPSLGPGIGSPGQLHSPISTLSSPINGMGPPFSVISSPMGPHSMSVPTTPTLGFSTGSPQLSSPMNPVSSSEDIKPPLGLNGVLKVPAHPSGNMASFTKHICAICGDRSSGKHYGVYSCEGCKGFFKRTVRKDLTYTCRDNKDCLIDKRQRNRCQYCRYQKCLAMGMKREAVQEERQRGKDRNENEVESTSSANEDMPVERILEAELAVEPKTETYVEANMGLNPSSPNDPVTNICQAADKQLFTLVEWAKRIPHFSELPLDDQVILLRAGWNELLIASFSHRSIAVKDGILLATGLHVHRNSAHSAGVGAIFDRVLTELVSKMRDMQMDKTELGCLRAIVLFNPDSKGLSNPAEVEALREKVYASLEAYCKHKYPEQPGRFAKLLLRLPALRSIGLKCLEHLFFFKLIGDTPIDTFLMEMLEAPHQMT
Procedure, shortened: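 Beta-lactamase reporter assay, agonist format. Engineered HEK 293T line, charcoal-stripped FBS at 2%, overnight (16 hr) exposure, fluorescence at 460 and 530 nm after 405 nm excitation.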

[2] = qHTS assay to identify small molecule agonists of the RXR signaling pathway - cell viability counter screen (AID 1159529); note: nearly all actives have a fitted effect of over 50% in size; note: potency is the fitted concentration of half-maximal effect
Procedure, shortened: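 Same-well viability check after the LiveBLAzer FRET read: CellTiter-Glo added, luminescence measured after 30 min at room temperature. Reporter HEK 293T cells had been treated with compounds for 16 hr following a 5 hr preincubation.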

[3] = qHTS assay to identify small molecule antagonists of the retinoid acid receptor (RAR) signaling pathway - cell viability counter screen (AID 1159551); note: nearly all actives have a fitted effect of over 35% in size
Procedure, shortened: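 C3RL4 cells were seeded overnight at 37 C, then treated with compounds plus 1 uM (final) retinol for 6 h at 37 C. Viability was read as ATP by CellTiter-Glo luminescence after 30 min at room temperature.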

[4] = qHTS assay to identify small molecule antagonists of the retinoic acid receptor (RAR) signaling pathway (AID 1159552; note: nearly all actives have a fitted effect of over 50% in size)
Procedure, shortened: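 Readout: luciferase luminescence, 30 min post-reagent at RT. Setup: C3RL4 RARE reporter cells, compounds plus retinol 1 uM final, 6 hr incubation at 37 C and 5% CO2.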

[5] = qHTS assay to identify small molecule agonists of the retinoic acid receptor (RAR) signaling pathway (AID 1159553); note: potency is the fitted concentration of half-maximal effect
Procedure, shortened: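 C3RL4 cells carrying a RARE luciferase reporter were plated overnight at 37 C, then exposed to compounds in DMSO for 6 hr at 37 C and 5% CO2. Luminescence was read 30 min after luciferase reagent addition at room temperature.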

[6] = qHTS assay to identify small molecule antagonists of the estrogen related receptor (ERR) signaling pathway (AID 1224819;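 note: luminescence from an ERR-driven luciferase reporter measured with One-Glo reagent; series mostly up to about 46 µM; nearly all actives have a fitted effect of over 50% in size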)
Procedure, shortened: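 ERR reporter cells were plated at 2,000 cells/well and left 6 h at 37 C/5% CO2 before pin-tool transfer of compounds in DMSO. After 18 h at 37 C, One-Glo was added and luminescence was read 30 min later at room temperature.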

[7] = qHTS assay to identify small molecule agonists of the estrogen related receptor (ERR) signaling pathway (AID 1224820)
Procedure, shortened: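 ERR reporter cell line (from NTP), 2,000 cells/well, incubated 6 h before compound addition, then 18 h at 37 C. Luminescence measured 30 min after One-Glo reagent at room temperature.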

[8] = tested on: estrogen-related receptor alpha (ERRalpha) with PGC-1alpha coactivator, human; assay: qHTS assay to identify small molecule antagonists of the estrogen related receptor signaling pathway with the pleiotropic PPARgamma coactivator (PGC) (AID 1224821; calls by dose curve;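 note: series mostly up to about 46 µM; lower luminescence signal means antagonism of PGC/ERR signalling; nearly all actives have a fitted effect of over 50% in size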)
Procedure, shortened: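 PGC/ERR reporter cell line, plated 6 h before compound addition, then exposed 18 h at 37 °C. Luciferase activity read by luminescence 30 min after One-Glo addition; decrease indicates antagonism.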

[9] = qHTS assay to identify small molecule antagonists of the estrogen related receptor signaling pathway with the pleiotropic PPARgamma coactivator (PGC) cell viability counter screen (AID 1224822;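 note: series mostly up to about 46 µM; viability read after 17.5 h compound exposure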)
Procedure, shortened: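 PGC/ERR cells were seeded at 2,000 cells/well, rested 6 h at 37 C/5% CO2, then given compounds in DMSO by pin tool and incubated 17.5 h at 37 C. Viability came from CellTiter-Fluor fluorescence after 30 min.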

[10] = qHTS assay to identify small molecule agonists of the estrogen related receptor signaling pathway with the pleiotropic PPARgamma coactivator (PGC) (AID 1224823)
Description: National Center for Advancing Translational Sciences [NCATS]
NIH Chemical Genomics Center [NCGC]
U.S. Environmental Protection Agency [EPA]
National Institutes of Environmental Health Sciences [NIEHS]
National Toxicology Program [NTP]
Estrogen related receptors (ERRs), the first orphan nuclear receptors discovered, play an important role in the control of cellular energy metabolism. ERRs are required for high-energy production in response to the environmental challenges. The pleiotropic PPARgamma coactivator (PGC) is a major partner of ERR and a key regulator in energy homeostasis. Together they have been implicated in the etiology of metabolic disorders such as Type 2 diabetes and metabolic syndrome. ERR-alpha was also identified as an adverse marker for breast cancer progression; ERR-alpha-positive tumors have a poor prognosis. To screen and to identify environmental compounds that perturb the PGC/ERR signaling pathways could provide valuable information for potential therapeutic or preventive measures in the treatment of metabolic disease. For identifying PGC/ERR agonists, PGC/ERR cell line (provided by NTP) has been used to screen LOPAC library.
The PGC/ERR cells were dispensed at 2,000 cells/5 ul/well in 1536-well white plates using a Multidrop dispenser. After the assay plates were incubated at a 37 C/5% CO2 incubator for 6 hours, 23 nL of compounds dissolved in DMSO, positive and negative controls or DMSO only was transferred to the assay plate by a pin tool. The plates were incubated at 37 C for 18 hours. 4 ul/well of One-Glo reagent was added into the assay plates using a Flying Reagent Dispenser. After 30 min incubation at room temperature, the luminescence intensity in the plates was measured using a ViewLux plate reader.

Measured: Potency

Cc1nc2ccccn2c(=O)c1CCN1CCC(C(=O)c2ccc(F)cc2)CC1
inactive: all assays above

CCCCCCCCCCCCCCC[C@H](O)[C@@H](N)CO
inactive: [1] | [2] | [3] | [4] | [5]

C[N+]1(C)CCC(=C(c2ccccc2)c2ccccc2)CC1
inactive: [1] | [2] | [3] | [4] | [5]

CC1=CC(=O)CC(C)(C)C1(O)/C=C/C(C)=C\C(=O)O (stereo not given)
inactive: [1] | [2] | [3] | [4] | [5]

O=C(O)c1cccnc1C(=O)O
inactive: [1] | [2] | [3] | [4] | [5] | [9]

CCCCCCCC/C=C\CCCCCCCC(=O)OC(CO)CO
inactive: [1] | [2] | [3] | [5]

CN1C(=O)CC(C)(c2ccccc2)C1=O (stereo not given)
inactive: [1] | [2] | [3] | [4] | [5]

CCOc1cc(N)c(Cl)cc1C(=O)NCC1CN(Cc2ccc(F)cc2)CCO1 (stereo not given)
inactive: [1] | [2] | [3] | [4] | [5]

C[Si]1(C)O[Si](C)(C)O[Si](C)(C)O1
inactive: [1] | [2] | [3] | [4] | [5]

CCCCCCCCSCCO
inactive: [1] | [2] | [3] | [4] | [5]

CC(C)CCCCCCOC(=O)CCCCC(=O)OCCCCCCC(C)C
inactive: [1] | [2] | [3] | [4] | [5]

CC(=N\O)/C(C)=N/O
inactive: [1] | [2] | [3] | [5]

COC(OC)(C(=O)c1ccccc1)c1ccccc1
inactive: [1] | [2] | [3] | [4]

CC#N
inactive: [1] | [2] | [3] | [5]

CC1(C)C(=O)N(Br)C(=O)N1Cl
inactive: [1] | [2] | [3] | [4] | [5]

C[C@]12CCC(=O)C=C1C=C[C@@H]1[C@@H]2CC[C@@]2(C)[C@H]1CC[C@@]21CCC(=O)O1
inactive: [1] | [2] | [3] | [5]

O=C(CCC1CCN(Cc2ccccc2)CC1)c1ccc2c(c1)NCCCC2
inactive: [1] | [2] | [3] | [4] | [5]

CCN(CC)CCNC(=O)c1ccc(NC(C)=O)cc1
inactive: [1] | [2] | [3] | [4] | [5] | [9]

COc1cc2[nH]c(=O)[nH]c(=O)c2cc1OC
inactive: [1] | [2] | [3] | [4] | [5]

CO[C@H]1O[C@H](CO)[C@@H](O)[C@H](O)[C@H]1O
inactive: [1] | [2] | [3] | [4] | [5]

c1ccc(COCc2ccccc2)cc1
inactive: [1] | [2] | [3] | [4] | [5]

CC1(C)O[C@@H]2C[C@H]3[C@@H]4CCC5=CC(=O)C=C[C@]5(C)[C@H]4[C@@H](O)C[C@]3(C)[C@]2(C(=O)CO)O1
inactive: [1] | [2] | [3] | [5]

CCCC1C(CC)=CC(CC)=CN1c1ccccc1 (stereo not given)
inactive: [1] | [2] | [3] | [4]

O=C(O)C(Cc1cc(I)c(O)c(I)c1)c1ccccc1 (stereo not given)
inactive: [1] | [2] | [3] | [4] | [5]

Cc1nc2ccccc2s1
inactive: [1] | [2] | [3] | [4] | [5]

CCCOC(=O)c1ccc(N)cc1
active: [5] 23.7 µM
inactive: [1] | [2] | [3] | [4]

O=Cc1c(Cl)cccc1Cl
inactive: [1] | [2] | [3] | [4] | [5]

C=CC(=C)CCCC(C)(C)OC(C)=O
inactive: [1] | [2] | [3] | [4] | [5]

Cc1oncc1C(=O)Nc1ccc(C(F)(F)F)cc1
inactive: [1] | [3] | [4] | [9]
43.6 µM (active) and inactive: [2]
active: [5] 3.06 µM and 2.98 µM

CCCCC(CC)CNCC(CC)CCCC (stereo not given)
inactive: [1] | [2] | [3] | [4] | [5]

CC(C)(C)C(=O)C(Oc1ccc(Cl)cc1)n1ccnc1 (stereo not given)
inactive: [1] | [2] | [3] | [4]

— PubChem BioAssay (Tox21)
